APOBEC3A inh – human APOBEC3A DNA deaminase inhibition | P31941 | recombinant A3A, FAM/TAMRA ssDNA deamination fluorescence | inhibition, % at 20 µM | hit rate 0.41% among 330,000 | AID 493011;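 active = at least 40% inhibition at 20 µM here, with at most 30% in a related deaminase screen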;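 also: plate controls were A3A with DMSO for no effect and wells lacking A3A enzyme for full effect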
NRP1-CendR mod – alters CendR peptide binding to human NRP-1. FAM-RPARPAR peptide binding to NRP-1, fluorescence polarization. hit rate 0.85% among 360,000. O14786. AID 602438. inhibition, % at 25 µM;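 active = inhibition or corrected inhibition above about 18%, plus a signal ratio from 0.5 to 1.5, limit read from the data, passing the limit was not always enough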
ALR H2O2 inh – inhibitors of human sulfhydryl oxidase ALR. purified ALR, DTT oxidation, H2O2 HRP-luminol luminescence. inhibition, % (no concentration beside the values). hit rate 3.8% among 290,000;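 active = mean replicate inhibition above about 79%, with every replicate also reaching it, limit read from the data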
Target sequence (P55789 whole entry, looked up): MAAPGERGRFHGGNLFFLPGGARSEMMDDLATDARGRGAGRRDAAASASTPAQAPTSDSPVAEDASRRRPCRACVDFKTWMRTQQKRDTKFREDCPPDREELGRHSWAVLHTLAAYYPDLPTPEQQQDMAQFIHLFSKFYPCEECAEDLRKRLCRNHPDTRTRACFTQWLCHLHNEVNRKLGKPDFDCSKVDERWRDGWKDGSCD
M18AAP inhibitor – blocks P. falciparum M18 aspartyl aminopeptidase | inhibition, % at 7.35 µM | hit rate 1.2% among 290,000 | recombinant PfM18AAP, H-Glu-NHMec fluorogenic cleavage;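 active = inhibition above the campaign mean inhibition over all tested compounds plus 3 SD, cut at about 28% in these data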;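 also: 0% = plate median of test compound wells and 100% = 2 mM ZnCl2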
CR mimetic SO – yeast age-related superoxide inhibition as caloric restriction mimetic; AID 2690; superoxide response (% of plate mean), % at 10 µM; hit rate 0.18% among 330,000; S. cerevisiae aged cells, superoxide DHE fluorescence; stronger effect = lower value;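 active = superoxide response under a set limit, about three screen SD below normal, cut at about 65% in these data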;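 also: yeast aged for seven days with compound at 30 °C before DHE staining; 100% = average MFI of all compound-treated wells on the plate with controls excluded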
APOBEC3G inh – blocks human APOBEC3G single-stranded DNA deamination; Q9HC16; inhibition, % at 20 µM; AID 493012; hit rate 0.28% among 330,000; recombinant A3G, ssDNA deamination FAM/TAMRA fluorescence;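 active = inhibition of at least 40% at 20 µM, with no more than 30% in the related APOBEC3A deaminase screen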;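 also: plate controls were DMSO wells with A3G for no effect and wells lacking A3G enzyme for full effect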
Target sequence (Q9HC16 whole entry, looked up): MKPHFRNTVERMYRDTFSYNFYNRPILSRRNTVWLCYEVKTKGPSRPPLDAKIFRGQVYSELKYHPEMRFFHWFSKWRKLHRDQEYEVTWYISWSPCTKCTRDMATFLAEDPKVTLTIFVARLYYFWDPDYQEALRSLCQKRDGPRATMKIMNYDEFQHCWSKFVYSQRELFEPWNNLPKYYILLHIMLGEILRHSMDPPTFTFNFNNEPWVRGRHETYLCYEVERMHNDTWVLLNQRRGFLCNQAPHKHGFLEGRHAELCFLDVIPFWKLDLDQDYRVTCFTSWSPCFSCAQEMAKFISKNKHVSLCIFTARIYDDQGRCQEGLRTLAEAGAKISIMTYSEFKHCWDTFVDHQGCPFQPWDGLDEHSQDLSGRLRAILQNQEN
Active calls of the source: *; ? = inconclusive; nt = not tested or not shown. A selection: hits, their analogues and other compounds. The true share with any hit is near 5.2%.

SMILES	APOBEC3A inh	NRP1-CendR mod	ALR H2O2 inh	M18AAP inhibitor	CR mimetic SO	APOBEC3G inh
COc1cccc(/C=N/Nc2nc(Nc3ccc([N+](=O)[O-])cc3)nc(N3CCCC3)n2)c1O	0	10	-12	3	97	-5
Cc1ccc(NC(=O)Nc2nc(-c3ccc(C)s3)cs2)cc1	0	-2	8	28*	110	0
CC(CN1CCOCC1)OC(=O)c1ccc2c(c1)OCCO2 (stereo not drawn)	-4	27*	-10	-21	110	-1
CCOC(=O)c1ccc(NC(=O)CSCC(=O)OCC(=O)c2ccccc2)cc1	1	5	100*	2	87	3
COc1ccc(/C=C(/C#N)C(=O)Nc2cccc([N+](=O)[O-])c2)cc1C(=O)O	5	3	97*	0	110	0
NC(=O)[C@H]1CC2(CC(c3cccc(NC(=O)CC(c4ccccc4)c4ccccc4)c3)=NO2)CN1C(=O)CC(c1ccccc1)c1ccccc1 (stereo partly drawn)	0	18	8	nt	101	-1
COCCn1nnnc1C(c1ccccc1OC)N1CCN(c2ccccc2)CC1 (stereo not drawn)	-1	8	84*	-7	100	-2
Cc1ccc(-c2nn3c(C)nnc3s2)cc1NC(=O)c1ccc(-c2cccc(Cl)c2)o1	4	-20	nt	14	nt	9
O=C(CCl)NCc1c(Cl)cccc1-n1cccc1	1	-11	96*	2	102	-4
CCC(C)Sc1nnc(NC(=O)C2CCN(C(=O)c3ccco3)CC2)s1 (stereo not drawn)	-5	-2	3	-7	96	-12
Cc1cc(OC(=O)c2ccccc2C)c([N+](=O)[O-])c(=O)[nH]1	-5	34*	8	6	109	-6
CN(c1cccc(NC(=O)c2cccc([N+](=O)[O-])c2)c1)S(C)(=O)=O	-3	-7	-26	2	110	-9
Cc1ccc(NC(=O)c2ccccc2)s1	-2	-4	95*	-9	88	16
CCc1cc(C(=O)Nc2ccc(OC)nc2)sc1C	-2	24*	nt	nt	100	-4
Cn1c(=O)c2c(nc(NCc3ccco3)n2Cc2ccccc2Cl)n(C)c1=O	-22	8	13	0	115	-8
COc1ccc2cc(OCC(=O)NNC(=O)Nc3ccc(OC)c(OC)c3)ccc2c1	-3	4	-8	0	107	-7
O=C(CC1SC(N2CCCC2)=NC1=O)Nc1ccc(C(=O)NCc2ccccc2F)cc1 (stereo not drawn)	nt	-17	nt	nt	nt	nt
CCOC(=O)N1CCN(c2ccccc2OC)CC1	-4	7	-4	-1	84	-7
Nc1ccc2nc(COc3ccccc3)[nH]c2c1	2	-4	91*	-9	99	-3
O=[N+]([O-])c1ccc2nc(C3CCCCC3)[nH]c2c1	-7	-2	97*	8	100	-7
Oc1ccc(-c2nc3ncccn3c2Nc2ccc3c(c2)OCCO3)cc1	-5	-10	93*	8	85	-6
CCOC(=O)[C@]12CCCC=C1N(CCC1=CCCCC1)C(=O)[C@H](CC(=O)NCC13CC4CC(CC(C4)C1)C3)C2	nt	22*	nt	nt	nt	nt
Cc1ccc(S(=O)(=O)N2CCCC(C(=O)O)C2)s1 (stereo not drawn)	-3	2	87*	10	90	-6
CNc1sc(C(=O)c2ccccc2F)c(N)c1-c1nc2ccccc2s1	0	-19	91*	1	105	0
C/C(=N\Nc1cccc(C(=O)O)c1)c1cc2ccccc2o1	-6	4	99*	14	98	-7
SMILES	APOBEC3A inh	NRP1-CendR mod	ALR H2O2 inh	M18AAP inhibitor	CR mimetic SO	APOBEC3G inh
CCOC(=O)Cc1cc(=O)[nH]c(/N=C(/NC(=O)c2ccccc2)Nc2ccccc2C(F)(F)F)n1	2	-3	1	4	113	-2
CC1C/C(=C/c2ccco2)C(=O)/C(=C/c2ccco2)C1 (stereo not drawn)	91	nt	54	15	100	83
C=CCn1c(C(CCCC)CC(O)COCCC)n[nH]c1=S (stereo not drawn)	-3	-3	92*	15	84	11
CCOC1=C/C(=C/c2c(N)n3nc(S(=O)(=O)CC)sc3nc2=O)C=CC1=O	1	-137	99*	3	119	-8
NC(Cc1ccc(C(F)(F)F)cc1)c1csc(NC(=O)Nc2ccccc2Oc2ccccc2)n1 (stereo not drawn)	nt	-3	nt	nt	nt	nt
Cc1ccc(S(=O)(=O)/N=C2\C=C(Nc3cccc(C(=O)O)c3)C(=O)c3ccccc32)cc1	4	45*	nt	6	122	2
COc1ccc(-c2cnnc(N/N=C/c3ccc(O)c(O)c3)n2)cc1	0	7	nt	48*	114	4
CCOC(=O)NC1(Nc2ccc(Cl)cn2)Oc2ccccc2O1	nt	nt	nt	57*	nt	nt
C/C(=N\Nc1ccc(Cl)c(C(=O)O)c1)c1ccccn1	2	2	17	19	93	-7
Oc1ccccc1Cc1c(O)ccc2ccccc12	2	-5	91*	nt	108	4
COc1ccc(NC(=O)CSc2nc3sc(C)cc3c(=O)n2C)cc1	0	8	-3	3	108	-4
O=C(c1ccc(S(=O)(=O)Cc2ccccc2Cl)c([N+](=O)[O-])c1)N1CCOCC1	-5	17*	-1	-1	96	-11
COc1ccc(NC(=O)c2cc(C3CCCCN3S(=O)(=O)c3ccc(C#N)cc3)on2)c(C)c1 (stereo not drawn)	nt	0	nt	nt	nt	nt
CC(C)COc1ccc(C(=O)OCCN2CCOCC2)c(O)c1	-4	-6	7	1	104	-8
CC(C)n1c(SCC(=O)NCc2ccco2)nnc1C1CC1	-1	-10	-13	28*	95	13
CCN(Cc1ccc2c(c1)OCCO2)S(=O)(=O)c1ccc(NC(C)=O)cc1	-2	8	-1	nt	99	-2
COc1ccc(S(=O)(=O)N(C)CC(=O)Nc2ccccc2C(F)(F)F)cc1Cl	1	6	-1	3	89	-6
Oc1[nH]c2ccccc2c1C=Nc1ccccc1	0	0	nt	6	110	-8
CC(C)(C)c1ccc(/C=N/Nc2ccc(C(=O)O)cc2)cc1	1	-4	nt	-6	101	0
CC(C)c1ccc(NC(=O)CSc2nnc(CN3CCOCC3)n2C)cc1	-4	10	98*	-1	116	-11
O=C(C[C@@H]1C/C=C\C[C@@H](Cc2ccc(F)cc2)C(=O)OC[C@@H]2CCCN2C1=O)NCCO	0	0	nt	nt	93	-4
Cc1cccc(NC(=O)CSc2nc(NS(=O)(=O)c3ccccc3)cc(=O)[nH]2)c1	2	7	99*	-4	91	-5
Cc1cc(Nc2n[nH]c(N)c2C#N)ccc1F	-2	16	95*	14	102	-1
CCS(=O)(=O)c1nc(S(=O)(=O)c2ccc(Cl)cc2)c(N2CCC(C(N)=O)CC2)s1	-2	10	-2	3	119	1
Cc1nn(-c2ccccc2)c2[nH]c(=O)c(CNCCN3CCOCC3)cc12	-1	2	91*	-4	100	-3
CC1CCCCC1NC(=O)C1CCC(CNS(=O)(=O)c2ccc(F)cc2)CC1 (stereo not drawn)	0	-6	nt	-3	112	-2
CN(C)c1ccc(NC(=O)COC(=O)c2cc(Cl)ccc2[N+](=O)[O-])cc1	1	1	?	9	113	-1
